Data on one compound can be found in ChEMBL document CHEMBL2218924, “A broad activity screen in support of a chemogenomic map for kinase signalling research and drug discovery” (Biochem J, 2013).

Experiment [1] has as its target T1, Ephrin type-A receptor 3 (Homo sapiens) (UniProt P29320).
T1 sequence (whole entry): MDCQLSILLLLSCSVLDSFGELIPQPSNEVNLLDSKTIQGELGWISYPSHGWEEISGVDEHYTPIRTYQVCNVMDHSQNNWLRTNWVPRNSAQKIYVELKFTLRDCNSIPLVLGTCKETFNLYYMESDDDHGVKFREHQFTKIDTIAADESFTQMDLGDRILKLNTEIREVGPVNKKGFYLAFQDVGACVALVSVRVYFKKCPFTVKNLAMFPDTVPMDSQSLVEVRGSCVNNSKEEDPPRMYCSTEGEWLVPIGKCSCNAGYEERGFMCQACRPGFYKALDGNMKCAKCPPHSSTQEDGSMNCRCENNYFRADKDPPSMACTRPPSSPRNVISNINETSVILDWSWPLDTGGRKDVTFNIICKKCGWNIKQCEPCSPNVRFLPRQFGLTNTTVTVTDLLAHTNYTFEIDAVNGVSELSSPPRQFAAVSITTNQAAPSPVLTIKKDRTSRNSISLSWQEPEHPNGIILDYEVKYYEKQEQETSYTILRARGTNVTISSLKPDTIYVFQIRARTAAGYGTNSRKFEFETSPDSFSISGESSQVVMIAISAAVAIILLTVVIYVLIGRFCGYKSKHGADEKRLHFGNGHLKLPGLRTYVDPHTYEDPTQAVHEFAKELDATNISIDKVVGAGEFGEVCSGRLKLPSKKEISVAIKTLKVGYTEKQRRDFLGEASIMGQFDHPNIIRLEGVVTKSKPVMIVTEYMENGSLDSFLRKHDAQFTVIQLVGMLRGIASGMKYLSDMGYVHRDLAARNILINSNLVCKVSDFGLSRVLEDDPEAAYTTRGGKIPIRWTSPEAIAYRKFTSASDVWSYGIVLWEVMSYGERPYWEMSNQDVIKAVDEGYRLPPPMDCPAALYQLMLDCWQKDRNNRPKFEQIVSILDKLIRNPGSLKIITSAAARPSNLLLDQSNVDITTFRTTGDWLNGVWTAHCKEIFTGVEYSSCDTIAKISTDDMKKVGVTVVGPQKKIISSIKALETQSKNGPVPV
The settings on record: at 10 µM.

For experiment [2], the target named is Ephrin type-A receptor 4 (Homo sapiens) (UniProt P54764). The following applies: at 1 µM.
Sequence of Ephrin type-A receptor 4 (Homo sapiens) (P54764 whole entry): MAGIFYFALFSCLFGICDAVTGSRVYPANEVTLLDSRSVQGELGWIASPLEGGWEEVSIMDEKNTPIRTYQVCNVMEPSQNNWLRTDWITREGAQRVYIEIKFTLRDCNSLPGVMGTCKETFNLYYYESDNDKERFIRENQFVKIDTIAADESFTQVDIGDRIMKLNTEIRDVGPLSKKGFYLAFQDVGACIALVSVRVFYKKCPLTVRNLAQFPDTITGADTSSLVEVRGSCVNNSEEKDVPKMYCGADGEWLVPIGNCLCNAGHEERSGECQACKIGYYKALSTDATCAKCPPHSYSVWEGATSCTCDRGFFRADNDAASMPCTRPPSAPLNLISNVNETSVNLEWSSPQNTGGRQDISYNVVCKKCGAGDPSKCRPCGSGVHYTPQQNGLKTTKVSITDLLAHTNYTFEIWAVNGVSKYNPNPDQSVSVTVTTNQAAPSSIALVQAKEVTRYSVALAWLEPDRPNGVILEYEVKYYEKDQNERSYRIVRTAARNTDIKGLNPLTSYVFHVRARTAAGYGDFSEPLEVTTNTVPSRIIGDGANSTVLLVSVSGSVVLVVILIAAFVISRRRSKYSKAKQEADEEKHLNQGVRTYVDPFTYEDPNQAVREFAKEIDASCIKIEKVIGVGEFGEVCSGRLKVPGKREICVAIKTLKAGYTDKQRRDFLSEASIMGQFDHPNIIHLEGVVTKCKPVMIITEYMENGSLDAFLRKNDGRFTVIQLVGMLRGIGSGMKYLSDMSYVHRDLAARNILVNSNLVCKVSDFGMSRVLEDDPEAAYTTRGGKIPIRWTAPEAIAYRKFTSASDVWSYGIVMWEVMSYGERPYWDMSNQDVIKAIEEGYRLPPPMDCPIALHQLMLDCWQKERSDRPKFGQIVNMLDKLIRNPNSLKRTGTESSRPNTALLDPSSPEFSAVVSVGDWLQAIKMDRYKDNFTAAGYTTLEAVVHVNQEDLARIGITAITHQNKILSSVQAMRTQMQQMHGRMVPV
The target is the same in experiment [3]. The settings on record: at 10 µM.
For experiment [4], the target named is Ephrin type-A receptor 5 (Homo sapiens) (UniProt P54756). The settings on record: at 1 µM.
Sequence of Ephrin type-A receptor 5 (Homo sapiens) (P54756 whole entry): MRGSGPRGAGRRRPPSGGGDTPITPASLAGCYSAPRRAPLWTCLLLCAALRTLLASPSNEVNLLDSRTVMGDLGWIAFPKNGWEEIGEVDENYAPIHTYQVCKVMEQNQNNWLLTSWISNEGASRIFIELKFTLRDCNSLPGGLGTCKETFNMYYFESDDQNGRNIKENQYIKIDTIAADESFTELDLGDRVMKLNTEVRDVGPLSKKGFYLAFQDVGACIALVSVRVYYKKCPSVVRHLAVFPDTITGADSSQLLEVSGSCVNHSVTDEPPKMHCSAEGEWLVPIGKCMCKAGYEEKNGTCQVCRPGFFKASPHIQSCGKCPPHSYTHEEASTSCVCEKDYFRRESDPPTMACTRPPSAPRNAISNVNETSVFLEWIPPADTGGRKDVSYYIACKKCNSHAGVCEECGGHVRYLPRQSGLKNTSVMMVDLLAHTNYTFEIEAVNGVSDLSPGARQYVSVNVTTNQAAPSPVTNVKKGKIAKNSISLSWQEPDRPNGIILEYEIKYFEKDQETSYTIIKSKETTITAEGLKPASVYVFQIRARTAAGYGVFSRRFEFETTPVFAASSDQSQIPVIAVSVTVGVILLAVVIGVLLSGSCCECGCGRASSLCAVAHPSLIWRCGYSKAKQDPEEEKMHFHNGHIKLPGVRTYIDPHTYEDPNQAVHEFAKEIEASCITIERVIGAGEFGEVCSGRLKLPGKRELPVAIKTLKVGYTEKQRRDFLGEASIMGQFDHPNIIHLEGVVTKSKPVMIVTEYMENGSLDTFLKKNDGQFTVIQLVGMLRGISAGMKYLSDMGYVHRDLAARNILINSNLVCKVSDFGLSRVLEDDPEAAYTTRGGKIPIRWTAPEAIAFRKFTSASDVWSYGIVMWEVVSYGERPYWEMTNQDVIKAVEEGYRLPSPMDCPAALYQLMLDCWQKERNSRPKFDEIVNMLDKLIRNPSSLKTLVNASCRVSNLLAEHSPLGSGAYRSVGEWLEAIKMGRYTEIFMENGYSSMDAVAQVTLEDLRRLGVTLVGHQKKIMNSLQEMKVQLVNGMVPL
The target is the same in experiment [5]. The following applies: at 10 µM.
Experiment [6] concerns the target Ephrin type-A receptor 7 (Homo sapiens) (UniProt Q15375). The following applies: at 1 µM.
Experiment [7] shares this target. The following applies: at 10 µM.
In experiment [8] the target is T2, Ephrin type-A receptor 8 (Homo sapiens) (UniProt P29322).
T2 sequence (whole entry): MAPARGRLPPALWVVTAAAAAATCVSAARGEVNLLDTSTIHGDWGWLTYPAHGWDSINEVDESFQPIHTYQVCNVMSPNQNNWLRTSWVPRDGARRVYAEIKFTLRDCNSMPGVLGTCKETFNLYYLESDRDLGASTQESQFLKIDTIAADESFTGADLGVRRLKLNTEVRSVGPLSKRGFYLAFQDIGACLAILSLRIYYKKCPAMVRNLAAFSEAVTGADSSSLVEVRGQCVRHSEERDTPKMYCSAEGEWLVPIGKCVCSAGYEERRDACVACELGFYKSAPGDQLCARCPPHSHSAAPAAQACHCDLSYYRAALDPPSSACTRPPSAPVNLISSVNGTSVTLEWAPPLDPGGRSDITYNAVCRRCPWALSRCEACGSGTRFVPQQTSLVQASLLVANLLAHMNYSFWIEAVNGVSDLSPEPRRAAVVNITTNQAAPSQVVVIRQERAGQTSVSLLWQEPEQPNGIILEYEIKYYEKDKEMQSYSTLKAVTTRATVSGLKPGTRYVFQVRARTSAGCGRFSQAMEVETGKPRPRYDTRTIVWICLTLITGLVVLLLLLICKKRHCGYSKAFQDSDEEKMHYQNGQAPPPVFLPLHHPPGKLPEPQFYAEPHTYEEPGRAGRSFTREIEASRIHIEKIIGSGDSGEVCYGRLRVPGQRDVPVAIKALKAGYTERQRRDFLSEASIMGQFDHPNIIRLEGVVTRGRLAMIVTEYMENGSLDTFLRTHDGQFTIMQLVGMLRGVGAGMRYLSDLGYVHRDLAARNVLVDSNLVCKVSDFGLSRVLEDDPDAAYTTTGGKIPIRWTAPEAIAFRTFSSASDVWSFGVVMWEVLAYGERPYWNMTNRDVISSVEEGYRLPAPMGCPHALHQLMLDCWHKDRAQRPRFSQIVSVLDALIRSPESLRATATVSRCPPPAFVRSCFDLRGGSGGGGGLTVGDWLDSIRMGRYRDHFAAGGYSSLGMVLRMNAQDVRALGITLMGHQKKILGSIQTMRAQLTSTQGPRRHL
The settings on record: at 1 µM.

Experiment [9] deals with T2, Ephrin type-A receptor 8 (Homo sapiens). The settings on record: at 10 µM.
In experiment [10] the target is T3, Ephrin type-B receptor 1 (Homo sapiens) (UniProt P54762).
T3 sequence (whole entry): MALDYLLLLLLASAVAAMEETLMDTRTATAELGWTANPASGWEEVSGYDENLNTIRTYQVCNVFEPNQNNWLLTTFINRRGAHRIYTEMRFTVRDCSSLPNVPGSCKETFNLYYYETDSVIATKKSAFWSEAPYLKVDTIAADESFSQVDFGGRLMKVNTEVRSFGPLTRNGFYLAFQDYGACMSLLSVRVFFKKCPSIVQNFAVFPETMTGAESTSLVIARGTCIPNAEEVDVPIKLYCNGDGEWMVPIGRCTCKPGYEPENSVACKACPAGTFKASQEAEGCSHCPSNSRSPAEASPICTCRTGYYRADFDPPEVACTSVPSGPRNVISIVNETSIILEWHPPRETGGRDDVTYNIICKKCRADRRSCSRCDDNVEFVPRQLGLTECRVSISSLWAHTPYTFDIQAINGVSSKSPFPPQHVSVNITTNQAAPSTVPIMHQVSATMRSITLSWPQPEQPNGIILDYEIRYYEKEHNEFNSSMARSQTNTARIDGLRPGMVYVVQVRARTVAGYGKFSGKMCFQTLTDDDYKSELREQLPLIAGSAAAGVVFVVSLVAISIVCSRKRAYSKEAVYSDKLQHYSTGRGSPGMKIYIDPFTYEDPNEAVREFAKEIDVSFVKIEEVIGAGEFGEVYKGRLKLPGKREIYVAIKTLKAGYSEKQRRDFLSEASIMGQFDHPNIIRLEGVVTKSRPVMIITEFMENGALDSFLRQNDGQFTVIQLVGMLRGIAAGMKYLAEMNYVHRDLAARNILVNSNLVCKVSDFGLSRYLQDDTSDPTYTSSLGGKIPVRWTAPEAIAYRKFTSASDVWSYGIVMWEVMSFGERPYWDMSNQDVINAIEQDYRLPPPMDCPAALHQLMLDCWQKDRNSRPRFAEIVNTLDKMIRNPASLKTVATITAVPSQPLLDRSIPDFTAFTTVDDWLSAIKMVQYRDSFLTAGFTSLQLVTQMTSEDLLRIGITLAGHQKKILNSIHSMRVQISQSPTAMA
The following applies: at 1 µM.

Sequence of Ephrin type-A receptor 7 (Homo sapiens) (Q15375 28-998 limits assumed): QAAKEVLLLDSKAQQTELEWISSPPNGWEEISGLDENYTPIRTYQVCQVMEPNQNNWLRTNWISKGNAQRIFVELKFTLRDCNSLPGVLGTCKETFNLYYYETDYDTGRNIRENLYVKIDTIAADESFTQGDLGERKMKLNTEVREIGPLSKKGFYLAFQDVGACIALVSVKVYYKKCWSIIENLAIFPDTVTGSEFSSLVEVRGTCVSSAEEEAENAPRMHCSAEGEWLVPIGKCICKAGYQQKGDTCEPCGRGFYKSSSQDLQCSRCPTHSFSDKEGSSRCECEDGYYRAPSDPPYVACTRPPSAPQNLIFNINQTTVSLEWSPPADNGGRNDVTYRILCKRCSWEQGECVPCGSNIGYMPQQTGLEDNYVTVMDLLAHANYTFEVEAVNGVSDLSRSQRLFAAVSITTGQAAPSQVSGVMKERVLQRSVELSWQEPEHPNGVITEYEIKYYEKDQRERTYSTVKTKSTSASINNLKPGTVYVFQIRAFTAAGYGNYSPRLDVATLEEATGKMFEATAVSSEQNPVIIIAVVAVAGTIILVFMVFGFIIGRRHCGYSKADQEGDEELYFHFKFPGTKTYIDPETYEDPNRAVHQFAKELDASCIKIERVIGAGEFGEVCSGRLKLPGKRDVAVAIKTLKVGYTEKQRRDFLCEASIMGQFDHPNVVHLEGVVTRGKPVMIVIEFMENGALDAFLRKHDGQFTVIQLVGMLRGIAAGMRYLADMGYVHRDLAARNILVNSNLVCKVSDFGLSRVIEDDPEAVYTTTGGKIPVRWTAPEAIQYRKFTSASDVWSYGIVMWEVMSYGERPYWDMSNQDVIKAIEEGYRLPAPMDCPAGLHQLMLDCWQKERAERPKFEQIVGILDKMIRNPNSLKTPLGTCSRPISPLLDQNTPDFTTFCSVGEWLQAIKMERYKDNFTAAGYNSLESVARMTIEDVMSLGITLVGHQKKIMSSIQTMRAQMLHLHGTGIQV

A word on the residual activity: it is the signal under treatment as a percentage of the control signal. With `O=C1Nc2cc(Br)ccc2/C1=C1/Nc2ccccc2/C1=N\O`, the residual activity in experiment [1] worked out at 3%; in experiment [2] it was 109%; in experiment [3], 98%; in [4] it was 37%; in [5], 42%; in [6] it was 68%. The residual activity in experiment [7] turned out to be 20%; in [8] it was 69%; in experiment [9], 82%; in [10], 34%.
